# Source: PubChem BioAssay (NCATS)
# Inconclusive results are not listed. A call without a number means that no potency is given here. The source made the active and inactive calls. The call rests on the fitted dose curve; in most records, active means well fitted cell-killing curve with a large enough effect; inconclusive means small, poorly fitted or top-dose-only effect, or effect the other way; inactive means no such curve, though single readings can be large or run the other way.
# Test: Viability qHTS for spleen associated tyrosine kinase inhibitor (SYKi) drug resistant MV4-11 cells (AID 1963824); further: nearly all actives have a fitted effect of over 35% in size
# Conditions: SYKi-resistant MV4-11 viability, CellTiter-Glo, 72 h; series mostly up to 45 µM
# Summary of the method: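 CellTiter-Glo luminescence, read 10 min after reagent addition, reports viability after a 72 hr compound exposure. Cells are an MV4-11 line made resistant to SYK inhibition, seeded at 500 per well onto compound-containing plates.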
# Potency means the concentration at half of the fitted maximal effect.
row,Structure (SMILES),Potency
1,C=CC(C)(C)c1[nH]c2cc3c(cc2c1CC1NC(=O)C2CCCN2C1=O)C=CC(C)(C)O3 (centres undefined),inactive
2,COc1cc(CO)cc(OC)c1O[C@@H]1O[C@H](CO)[C@@H](O)[C@H](O)[C@H]1O,inactive
3,C[C@@H]1C(=O)O[C@H]2[C@H]1CC[C@@]1(C)C(=O)C=C[C@@](C)(O)[C@H]21,inactive
4,CC(=O)OC1C(C)C2C(OC3OC(CO)C(O)C(O)C3O)OC=C(C(=O)O)C2C1OC(=O)c1ccccc1 (centres undefined),inactive
5,C=CC(=O)Nc1cc(-n2c(=O)ccc3cnc4ccc(-c5ccc(NS(C)(=O)=O)cc5)cc4c32)ccc1C,1.3 µM (active)
6,C[C@@H]1C[C@@H](O)[C@@]2(CO)C(CO)=CCC[C@@H]2[C@@]12C[C@@H](c1ccoc1)OC2=O,inactive
7,CC(Cc1cccc(C(F)(F)F)c1)NCCOC(=O)c1ccccc1 (centres undefined),inactive
8,Cn1ncnc1[C@@H]1c2n[nH]c(=O)c3cc(F)cc(c23)N[C@H]1c1ccc(F)cc1,inactive
9,Cc1onc(-c2c(F)cccc2Cl)c1C(=O)N[C@@H]1C(=O)N2[C@@H]1SC(C)(C)[C@@H]2C(=O)O,13 µM (active)
10,Clc1ccc2ncc(-c3cccc(NC4CCNC4)n3)n2c1 (centres undefined),0.0103 µM (active)
11,CC(C)CC(=O)n1cc(C(N)=O)c(=O)cc1C(O)c1ccccc1 (centres undefined),inactive
12,CC(C)n1nc(Cc2cccc3ccccc23)c2c(N)ncnc21,8.2 µM (active)
13,OCC(CO[C@@H]1O[C@H](CO)[C@@H](O)[C@H](O)[C@H]1O)c1ccc2c(c1)OCO2 (some centres undefined),inactive
14,COC(=O)N[C@H](C(=O)N1[C@@H]2CC[C@@H](C2)[C@H]1c1nc2ccc(-c3ccc4c(c3)C(F)(F)c3cc(-c5cnc([C@@H]6CCC7(CC7)N6C(=O)[C@@H](NC(=O)OC)C(C)C)[nH]5)ccc3-4)cc2[nH]1)C(C)C,3.99 µM (active)
